Data reported in article PMC13494018.
Unmarked numbers belong to inactive results. How the calls were made is not given here.

B1: design_607_777643b9-bd23-49d1-80ae-2b1434974efa_2342_dldesign_0_cycle1_af2pred (protein)
chain: SEAQKEGKAFSAMMKTASEKGKELSKKTGTPLAEMAKIVQDIADAYAKGPEEIKKVAKTPEAKELATAAYDTYEKTYKA
B2: design_608_fd41b8f9-4da9-4c78-93ec-aaa316ed4933_323_dldesign_0_cycle1_af2pred (protein)
chain: VLEEVLKLGKEAAEALLKPNGKEEAAKLVEEAEKVVKSHPNAPTEASYVLVTMRRAVRKPDHEEGAKRVREAVEEAE
B3: design_608_fd41b8f9-4da9-4c78-93ec-aaa316ed4933_446_dldesign_0_cycle1_af2pred (protein)
chain: LEATAEAYAEAILHAGEEAAKVAKKLSEELAEEVRKKAEEFAKKALDDPSKAKEYLKKAREYFKKVVEEVKEKL
B4: design_607_777643b9-bd23-49d1-80ae-2b1434974efa_2469_dldesign_0_cycle1_af2pred (protein)
chain: KKITMEEQETLVNSSDDAAYYDVINTPEAAEKAKEAKATRDSLVAKWKAEDPEGGEKLKKVADHIYENSYKISKRILEEKKE
B5: design_608_fd41b8f9-4da9-4c78-93ec-aaa316ed4933_287_dldesign_0_cycle1_af2pred (protein)
chain: MEAENMEKAIKKLREGKAALKTTPEEAARVLRAQAKELKELAKKSSPENAAFMETQAKAMEKKAKELEAKAAA
B6: design_608_fd41b8f9-4da9-4c78-93ec-aaa316ed4933_998_dldesign_0_cycle1_af2pred (protein)
chain: SELAKKAIEHLKKAIELAKTDPKYAPQIIAAAKAAIAALEKGDYEKAYKEASKALSIAYAAGNKEAEEELSEALYYIVKASK
B7: design_608_fd41b8f9-4da9-4c78-93ec-aaa316ed4933_161_dldesign_0_cycle1_af2pred (protein)
chain: ITEEQKKVAEKLVERAEEVGKKAIEAGYPELGKKVLELAKETRKALEVSAEEAAKKAAELAQLKAEAEFEIKK
B8: design_607_777643b9-bd23-49d1-80ae-2b1434974efa_2486_dldesign_0_cycle1_af2pred (protein)
chain: AAEKEAAKAEAAKLVEEAADAAVEKGAEGVEAIIKELEKAAKAASPEARVYYEKAIRTAKSLAEDVKELEN
B9: design_608_fd41b8f9-4da9-4c78-93ec-aaa316ed4933_922_dldesign_0_cycle1_af2pred (protein)
chain: GETEKLREEAQKLMDEAVDLLDKAKTEEEVEKAVEIAEEAYKVAAKATPEIAESALKGYKGLKKMAEEIKKVLKK
B10: design_608_fd41b8f9-4da9-4c78-93ec-aaa316ed4933_615_dldesign_0_cycle1_af2pred (protein)
chain: DPAEELAKKLLEIADLAAKPETLEKALEEAEKLKEEALKLAEKYADDPALKKKYLKAAKTAESFIEDIKRSKEL
B11: design_607_777643b9-bd23-49d1-80ae-2b1434974efa_2300_dldesign_0_cycle1_af2pred (protein)
chain: GKKEEAKKYAEEAKKKIKELAKKAEKSTDEEEVKKLAEKARELAKKAIEYAKKELTPEEAAKVAKELSEAAHEAHEAAAIGLFNIRKK
B12: design_608_fd41b8f9-4da9-4c78-93ec-aaa316ed4933_209_dldesign_0_cycle1_af2pred (protein)
chain: AEEEEEKKREKLLEEAKKLGKEAAKYVKKAIAKGKTEEATALAAEASKALLALYDLDAAGEPYEKAKAEYDKIKELTEKIKALAE
B13: design_608_fd41b8f9-4da9-4c78-93ec-aaa316ed4933_669_dldesign_0_cycle1_af2pred (protein)
chain: KEELKKALEKTRKEVKAAAAGKPQDVIDVIRKGAKEAEKLNKNAGILLEAAANRAEFAGATPAEAAAIALKAIERAEKE
B14: design_607_777643b9-bd23-49d1-80ae-2b1434974efa_2258_dldesign_0_cycle1_af2pred (protein)
chain: AAVEEAKAALKKRYEKALKLAKEASEELYKEVVEKYKEYVAAAEAAKDPAEKVAALTAGNAFMYELIAEARSEIERKKEE
B15: design_607_777643b9-bd23-49d1-80ae-2b1434974efa_2236_dldesign_0_cycle1_af2pred (protein)
chain: EAKKYAEKAEKLAKEAEESTDDYEKAKKYAEEARKYAKKAVAYAKANPEDKEAKELAKKAIEAAHKAQEALAEAKAN
B16: design_608_fd41b8f9-4da9-4c78-93ec-aaa316ed4933_199_dldesign_0_cycle1_af2pred (protein)
chain: AEEYRKKAKELAEKAKKYVEKLKADPENAEEYYKKAVEYIHKLYELAAEAESEGHPEVAKEIRELARKIGEEAKKAYEEVKA
B17: design_608_fd41b8f9-4da9-4c78-93ec-aaa316ed4933_265_dldesign_0_cycle1_af2pred (protein)
chain: GLKEELRKLATQYMHEAAEYAAEAEHLANRGGDLAEVEEAAKKAKEYAEKSIELMKEAGTEEEYEKAKKVAEKLIARAEAALKKK
B18: design_608_fd41b8f9-4da9-4c78-93ec-aaa316ed4933_627_dldesign_0_cycle1_af2pred (protein)
chain: SEKKKVGEEAYKVASRALSIAYAKGDKEFEEKAEELLEKVEEVKKNGNLEEAKKALEEAKALLKEAEKLAKER
B19: design_608_fd41b8f9-4da9-4c78-93ec-aaa316ed4933_750_dldesign_0_cycle1_af2pred (protein)
chain: GEETEKLKKELEKAEKEAKEALKKAKELTKEEAKKLLSEQAAKVAELAAESSKDKEVSKEAKKVLKEVRKEGKEILEEK
B20: design_607_777643b9-bd23-49d1-80ae-2b1434974efa_2448_dldesign_0_cycle1_af2pred (protein)
chain: SAEEEAKKLLEEAKKLAEEAGKSKDPEEAEKLAREAIKLAEKAAKLGLKEEASKVAHLARENLAEAQYRYRKEKK
B21: design_608_fd41b8f9-4da9-4c78-93ec-aaa316ed4933_178_dldesign_0_cycle1_af2pred (protein)
chain: AATEEANKALLEAKEAIVDAYNEKYKLDPEEGKKLRKELLKKLAEAYASENAAEKLKEIKKEAKKLAEEYEKKN
B22: design_608_fd41b8f9-4da9-4c78-93ec-aaa316ed4933_509_dldesign_0_cycle1_af2pred (protein)
chain: EEEKSKLTREAADAVRTFGKNATKARPEMSRLEVMDKIDAGLENPELLKETTEEYAEAAKEKGLEEDAEKIKESGKILLKYVKE
B23: design_608_fd41b8f9-4da9-4c78-93ec-aaa316ed4933_228_dldesign_0_cycle1_af2pred (protein)
chain: GEEVIKEIAEEEIKEAEKTLKEAEKLLKKGGTEEAKEAVEKAKEYIKKGKEKLEEGDYKTAYSLATLGKHNAEIAIKLIKEKN
B24: design_607_777643b9-bd23-49d1-80ae-2b1434974efa_2270_dldesign_0_cycle1_af2pred (protein)
chain: AAADATVDAAIAKLRALGKEYPEGADAFNQLADNLKKAAAKAKTPEAKIAAAKKAMATAEHILKTTKEAEERAKKRKEEEEK
B25: design_607_777643b9-bd23-49d1-80ae-2b1434974efa_2272_dldesign_0_cycle1_af2pred (protein)
chain: NTQKAADKFSEAVRNLREAAKLGGEEVKEMAEKAILAAADDPEKGVEQAEKLLKYVKENVSEEVAKLVEEALKNFKEMAKLLN
B26: design_607_777643b9-bd23-49d1-80ae-2b1434974efa_2358_dldesign_0_cycle1_af2pred (protein)
chain: MEEEAKRILEEAEKKAKEAEAIAKSGKNTKEAEKLAREALKLVKENAPIIPKEEALKAAKKALEVLFEATEAAN
B27: design_607_777643b9-bd23-49d1-80ae-2b1434974efa_2234_dldesign_0_cycle1_af2pred (protein)
chain: SAAVKAAAEKAIAAFEAVAKKAKKAAEEGAKPEEVEKLRKELEKARKAGKEVAKKAAADPELVKKLSNAAFEAYEAIAEAAFAA
B28: design_608_fd41b8f9-4da9-4c78-93ec-aaa316ed4933_544_dldesign_0_cycle1_af2pred (protein)
chain: AAAAAAEAAAKVAKVKELAKEAAEDPSKAPEVYKEGKKIADAATPETAAAIAAEMHKGHEERAENSWKRSRE
B29: design_608_fd41b8f9-4da9-4c78-93ec-aaa316ed4933_3_dldesign_0_cycle1_af2pred (protein)
chain: GMEEESKAYKEALDKLSELGKEAEKAAKKGNEEVRKKLLKLKEEAEKKLDEGFEKGKEAAKEAKKFIEEKLKEVKKLLKELE
B30: design_607_777643b9-bd23-49d1-80ae-2b1434974efa_2298_dldesign_0_cycle1_af2pred (protein)
chain: VTPEELAEAAKKKDELLDAAFAALQAAKTVEEVEAVAKEFLAKAEELGKDPRYAAAAESFKKILTRMKEAAVKAIK
B31: design_608_fd41b8f9-4da9-4c78-93ec-aaa316ed4933_913_dldesign_0_cycle1_af2pred (protein)
chain: ATLAELSAAFAKAYELIAEGEKASPEEGVKLMEKAKEEVEAARKLAEASADKEAALAGVERLAKRVEENKAKAEAKLKAA
B32: design_608_fd41b8f9-4da9-4c78-93ec-aaa316ed4933_704_dldesign_0_cycle1_af2pred (protein)
chain: DAAAATARALADQAVAAGKAGEEGDLATAKAARETLAALREELRKLVEEDPSVAPYASAGMAEGYQAIAEGFKKNS
B33: design_608_fd41b8f9-4da9-4c78-93ec-aaa316ed4933_796_dldesign_0_cycle1_af2pred (protein)
chain: EEAKEKAKKLEEEALKKAKEAGELIGKPKQVVHLTKLAIEDPELIPLAKKAILEAAKELKKKDPEKGKKAEELAKEMEKYVKEANKLK
B34: design_608_fd41b8f9-4da9-4c78-93ec-aaa316ed4933_71_dldesign_0_cycle1_af2pred (protein)
chain: AKEEKEKEIEKLKKKAERLAERAKKVAEEAEKAGFEEVAKKIKEKAKELEKAAESMKEDYEKGKKEASEKAGELSEVMAEAKYLLAKK
B35: design_608_fd41b8f9-4da9-4c78-93ec-aaa316ed4933_536_dldesign_0_cycle1_af2pred (protein)
chain: NNAEASKLAHEGYEYRAEGAQLSKKNPAKAAVLFEEAAKKFAEAAKLAEDPEDKKLLQAYADRALAEAKKAAAEAAKALA
B36: design_608_fd41b8f9-4da9-4c78-93ec-aaa316ed4933_1100_dldesign_0_cycle1_af2pred (protein)
chain: ELAKEIEKFAEEAKERAKKGNPEEAREAYREFREKAKKIAEEDPSVAELASKKAAEVAEVAAEAIYKKLKE
B37: design_608_fd41b8f9-4da9-4c78-93ec-aaa316ed4933_581_dldesign_0_cycle1_af2pred (protein)
chain: SEELEKVKKLLEKGIETAKKNPVKGASLLLKAEHMAKQLAEKKKGTEEAKELEELSKKAKEEFDKAAKKISE
B38: design_607_777643b9-bd23-49d1-80ae-2b1434974efa_2248_dldesign_0_cycle1_af2pred (protein)
chain: AAAEAAAKAKEAAKKAAAIAKEGIAKQEKAAKEGDAEKVREIAKEVRTKLAAEAKATPEGAKAYAAAAHDVYEAAAEYSQEAKKAK

Biological target: VTCN1, Q7Z7D3
Sequence (Q7Z7D3 whole entry): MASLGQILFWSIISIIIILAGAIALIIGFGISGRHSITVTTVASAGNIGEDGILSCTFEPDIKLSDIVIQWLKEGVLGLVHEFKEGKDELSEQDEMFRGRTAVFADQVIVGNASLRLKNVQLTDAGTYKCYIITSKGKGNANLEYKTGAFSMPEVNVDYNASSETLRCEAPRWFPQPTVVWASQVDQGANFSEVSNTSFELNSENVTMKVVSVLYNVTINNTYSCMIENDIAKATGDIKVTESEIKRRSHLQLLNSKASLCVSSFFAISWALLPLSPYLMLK

Binder	binding in a display sort
B1	not found
B2	not found
B3	not found
B4	not found
B5	not found
B6	not found
B7	not found
B8	not found
B9	not found
B10	not found
B11	not found
B12	not found
B13	not found
B14	not found
B15	not found
B16	not found
B17	not found
B18	not found
B19	not found

Binder	binding in a display sort
B20	not found
B21	not found
B22	not found
B23	not found
B24	not found
B25	not found
B26	not found
B27	not found
B28	not found
B29	not found
B30	not found
B31	not found
B32	not found
B33	not found
B34	not found
B35	not found
B36	not found
B37	not found
B38	not found
